# From PubChem BioAssay (NCATS)
# Where “and” joins values, the source holds several entries; their conditions need not be identical. Equal values may be shown once. Results filed as inconclusive are left out. Calls of active or inactive are those of the source. Calls come from the whole dose curve; as a rule, active = well fitted cell-killing curve with a large enough effect; inconclusive = small, poorly fitted or top-dose-only effect, or effect the other way; inactive = flat fitted curve, though single readings scatter. Non-standard residues stand in square brackets, D forms with d. Residues, ends and D or L forms follow the SMILES beside them. *: point of attachment. Sta = CC(C)C[C@H](N)[C@@H](O)CC(=O)O; Isovaleryl = CC(C)CC(=O)*
# Test system: Hek293T
# Test: Primary qHTS to identify gynecologic anti-cancer compounds using libraries of approved drugs and bioactive compounds (AID 1345084); note: nearly all actives have a fitted effect of over 55% in size
# Details: Gynecologic cancer cell panel viability, ATPlite luminescence, 48 h, control line for the selectivity index; series mostly up to 57.5 µM; activity change, negative = cytotoxicity: at the top concentration
# Method in brief: (§1)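 Luminescence from the ATPlite ATP-monitoring reagent indicates viable cell number; lower signal means cytotoxicity. Cells received compound 16 h after seeding and were exposed for 48 h across five concentrations.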
# % is set by controls: 0 for no effect and ±100 for the full control effect; potency is the fitted concentration of half-maximal effect.
Compound,"activity change, negative = cytotoxicity",Potency
CC(=O)Nc1ccc(O)cc1,9.94% (inactive),–
CCN(CC)C(=S)SSC(=S)N(CC)CC,–,8.91 µM (active)
COc1cc2c(N3CCN(C(=O)Nc4ccc(OC(C)C)cc4)CC3)ncnc2cc1OCCCN1CCCCC1,–,inactive
CS(=O)(=O)OCCCCOS(C)(=O)=O,18.2% (inactive),–
Nc1cc(C(Cl)=C(Cl)Cl)c(S(N)(=O)=O)cc1S(N)(=O)=O,-2.95% (inactive),–

# Test system: JEG-3
# Test: as above
# Details: Gynecologic cancer cell panel viability, ATPlite luminescence, 48 h; series mostly up to 57.5 µM; activity change, negative = cytotoxicity: at the top concentration
# Method in brief: as §1
Compound,"activity change, negative = cytotoxicity",Potency
O=C(NCC1CCCCN1)c1cc(OCC(F)(F)F)ccc1OCC(F)(F)F (centres undefined),-11.2% (inactive),–
O=C(OC1C[C@H]2CC[C@@H](C1)[N+]21CCCC1)C(O)(c1ccccc1)c1ccccc1 (some centres undefined),-7.58% (inactive),–
CCC(C)(Oc1ccc(C2(c3ccc(OC(C)(CC)C(=O)O)cc3)CCCCC2)cc1)C(=O)O (centres undefined),–,inactive
Oc1ccc(OCc2ccccc2)cc1,-14.8% (inactive),–
CCOC(=O)c1c(C)n(C)c2ccc(O)cc12,2.67% (inactive),–
CC(C)c1nc(CN(C)C(=O)N[C@H](C(=O)N[C@@H](Cc2ccccc2)C[C@H](O)[C@H](Cc2ccccc2)NC(=O)OCc2cncs2)C(C)C)cs1,–,inactive
N=C(N)c1ccc2cc(OC(=O)c3ccc(N=C(N)N)cc3)ccc2c1,9.9% (inactive),–
Cc1cc(=O)oc2cc(O)ccc12,6.49% (inactive),–
c1cnc2cc3c(cc2n1)C1CNCC3C1,–,inactive
Clc1ccc(C(Cn2ccnc2)OCc2ccsc2Cl)c(Cl)c1 (centres undefined),-6.22% (inactive),–
CN(C)C(=O)COC(=O)Cc1ccc(OC(=O)c2ccc(N=C(N)N)cc2)cc1,1.48% (inactive),–
CC1=C(C)C(=O)C(C(CCCCCC(=O)O)c2ccccc2)=C(C)C1=O (centres undefined),-2.42% (inactive),–
Cn1c(NCCN(CCO)CCCc2ccc([N+](=O)[O-])cc2)cc(=O)n(C)c1=O,4.25% (inactive),–
O=C(O)c1cn(-c2ccc(F)cc2)c2cc(N3CCNCC3)c(F)cc2c1=O,-2.86% [at 25.3 µM] (inactive),–
CC(C)[C@H](N)C(=O)OCCOCn1cnc2c(=O)[nH]c(N)nc21,0.199% (inactive),–
Nc1ccc(S(N)(=O)=O)cc1,1.65% (inactive),–
COc1cc(OC)c(C(=O)CCCN2CCCC2)c(OC)c1,1.36% (inactive),–
O=C(NOCC1CC1)c1ccc(F)c(F)c1Nc1ccc(I)cc1Cl,-10.2% (inactive),–
CC1(C)CCC(C)(C)c2cc(NC(=O)c3ccc(C(=O)O)cc3)ccc21,5.53% (inactive),–

Compound,"activity change, negative = cytotoxicity",Potency
O=C(c1ccccc1)c1ccc2n1CCC2C(=O)O (centres undefined),6.53% (inactive),–
O=C(O)CCNC(=O)c1ccc(N=Nc2ccc(O)c(C(=O)O)c2)cc1,-2.86% (inactive),–
CN(C)c1ccc(O)c2c1C[C@H]1C[C@H]3[C@H](N(C)C)C(=O)C(C(N)=O)=C(O)[C@@]3(O)C(=O)C1=C2O,5.3% (inactive),–
CNC[C@H](O)c1ccc(O)c(O)c1,0.518% [at 25.3 µM] (inactive),–
COc1cc2nc(N3CCN(C(=O)C4CCCO4)CC3)nc(N)c2cc1OC (centres undefined),-7.43% (inactive),–
CCC[C@@H]1C[C@@H](C(=O)N[C@@H]([C@H]2O[C@H](SC)[C@H](O)[C@@H](O)[C@H]2O)[C@@H](C)O)N(C)C1,-8.56% (inactive),–
CCC1=C(C)CN(C(=O)NCCc2ccc(S(=O)(=O)NC(=O)NC3CCC(C)CC3)cc2)C1=O (centres undefined),–,inactive
Nc1ncn([C@H]2C[C@H](O)[C@@H](CO)O2)c(=O)n1,-0.891% (inactive),–
CCCc1cc(=O)[nH]c(=S)[nH]1,12.4% (inactive),–
CC(C)CC(=O)N[C@H](C(=O)N[C@H](C(=O)N[C@@H](CC(C)C)[C@@H](O)CC(=O)N[C@@H](C)C(=O)N[C@@H](CC(C)C)[C@@H](O)CC(=O)O)C(C)C)C(C)C (Isovaleryl-VV[Sta]A[Sta]-OH),15.6% (inactive),–
COCCCN1CCC(NC(=O)c2cc(Cl)c(N)c3c2OCC3)CC1,-15.5% (inactive),–
CC1=C(C(=O)O)N2C(=O)[C@@H](NC(=O)[C@H](N)C3=CCC=CC3)[C@H]2SC1,0.0359% (inactive),–
CC(=O)NC[C@H]1CN(c2ccc(N3CCOCC3)c(F)c2)C(=O)O1,1.5% (inactive),–
CC(=O)Nc1ccc(O)cc1,-1.67% (inactive),–
CCN(CC)C(=S)SSC(=S)N(CC)CC,–,28.2 µM (active)
COc1cc2c(N3CCN(C(=O)Nc4ccc(OC(C)C)cc4)CC3)ncnc2cc1OCCCN1CCCCC1,-4.77% (inactive),–
CS(=O)(=O)OCCCCOS(C)(=O)=O,-0.694% (inactive),–
Nc1cc(C(Cl)=C(Cl)Cl)c(S(N)(=O)=O)cc1S(N)(=O)=O,-21.5% (inactive),–

# Test system: OV90
# Test: as above
# Details: Gynecologic cancer cell panel viability, ATPlite luminescence, 48 h; series mostly up to 57.5 µM; activity change, negative = cytotoxicity: at the top concentration
# Method in brief: as §1
Compound,"activity change, negative = cytotoxicity",Potency
O=C(NCC1CCCCN1)c1cc(OCC(F)(F)F)ccc1OCC(F)(F)F (centres undefined),-34.4% (inactive),–
O=C(OC1C[C@H]2CC[C@@H](C1)[N+]21CCCC1)C(O)(c1ccccc1)c1ccccc1 (some centres undefined),-15.9% (inactive),–
CCC(C)(Oc1ccc(C2(c3ccc(OC(C)(CC)C(=O)O)cc3)CCCCC2)cc1)C(=O)O (centres undefined),–,inactive
Oc1ccc(OCc2ccccc2)cc1,-3.14% (inactive),–
CCOC(=O)c1c(C)n(C)c2ccc(O)cc12,9.35% (inactive),–
CC(C)c1nc(CN(C)C(=O)N[C@H](C(=O)N[C@@H](Cc2ccccc2)C[C@H](O)[C@H](Cc2ccccc2)NC(=O)OCc2cncs2)C(C)C)cs1,–,inactive
N=C(N)c1ccc2cc(OC(=O)c3ccc(N=C(N)N)cc3)ccc2c1,-4.66% (inactive),–
Cc1cc(=O)oc2cc(O)ccc12,-20.2% (inactive),–
c1cnc2cc3c(cc2n1)C1CNCC3C1,–,inactive
Clc1ccc(C(Cn2ccnc2)OCc2ccsc2Cl)c(Cl)c1 (centres undefined),-21.6% (inactive),–
CN(C)C(=O)COC(=O)Cc1ccc(OC(=O)c2ccc(N=C(N)N)cc2)cc1,4.75% (inactive),–
CC1=C(C)C(=O)C(C(CCCCCC(=O)O)c2ccccc2)=C(C)C1=O (centres undefined),16.2% (inactive),–
Cn1c(NCCN(CCO)CCCc2ccc([N+](=O)[O-])cc2)cc(=O)n(C)c1=O,2.2% (inactive),–
O=C(O)c1cn(-c2ccc(F)cc2)c2cc(N3CCNCC3)c(F)cc2c1=O,4.39% [at 25.3 µM] (inactive),–
CC(C)[C@H](N)C(=O)OCCOCn1cnc2c(=O)[nH]c(N)nc21,0.38% (inactive),–
Nc1ccc(S(N)(=O)=O)cc1,9.55% (inactive),–
COc1cc(OC)c(C(=O)CCCN2CCCC2)c(OC)c1,0.985% (inactive),–
O=C(NOCC1CC1)c1ccc(F)c(F)c1Nc1ccc(I)cc1Cl,–,7.08 µM (active) and 3.55 µM (active)
CC1(C)CCC(C)(C)c2cc(NC(=O)c3ccc(C(=O)O)cc3)ccc21,12.5% (inactive),–

Compound,"activity change, negative = cytotoxicity",Potency
O=C(c1ccccc1)c1ccc2n1CCC2C(=O)O (centres undefined),6.64% (inactive),–
O=C(O)CCNC(=O)c1ccc(N=Nc2ccc(O)c(C(=O)O)c2)cc1,10.6% (inactive),–
CN(C)c1ccc(O)c2c1C[C@H]1C[C@H]3[C@H](N(C)C)C(=O)C(C(N)=O)=C(O)[C@@]3(O)C(=O)C1=C2O,-3.21% (inactive),–
CNC[C@H](O)c1ccc(O)c(O)c1,-0.604% [at 25.3 µM] (inactive),–
COc1cc2nc(N3CCN(C(=O)C4CCCO4)CC3)nc(N)c2cc1OC (centres undefined),-16.8% (inactive),–
CCC[C@@H]1C[C@@H](C(=O)N[C@@H]([C@H]2O[C@H](SC)[C@H](O)[C@@H](O)[C@H]2O)[C@@H](C)O)N(C)C1,1.64% (inactive),–
CCC1=C(C)CN(C(=O)NCCc2ccc(S(=O)(=O)NC(=O)NC3CCC(C)CC3)cc2)C1=O (centres undefined),–,inactive
Nc1ncn([C@H]2C[C@H](O)[C@@H](CO)O2)c(=O)n1,14.4% (inactive),–
CCCc1cc(=O)[nH]c(=S)[nH]1,12.1% (inactive),–
CC(C)CC(=O)N[C@H](C(=O)N[C@H](C(=O)N[C@@H](CC(C)C)[C@@H](O)CC(=O)N[C@@H](C)C(=O)N[C@@H](CC(C)C)[C@@H](O)CC(=O)O)C(C)C)C(C)C (Isovaleryl-VV[Sta]A[Sta]-OH),2.12% (inactive),–
COCCCN1CCC(NC(=O)c2cc(Cl)c(N)c3c2OCC3)CC1,-22% (inactive),–
CC1=C(C(=O)O)N2C(=O)[C@@H](NC(=O)[C@H](N)C3=CCC=CC3)[C@H]2SC1,-7.74% (inactive),–
CC(=O)NC[C@H]1CN(c2ccc(N3CCOCC3)c(F)c2)C(=O)O1,3.76% (inactive),–
CC(=O)Nc1ccc(O)cc1,12.9% (inactive),–
CCN(CC)C(=S)SSC(=S)N(CC)CC,–,4.47 µM (active)
COc1cc2c(N3CCN(C(=O)Nc4ccc(OC(C)C)cc4)CC3)ncnc2cc1OCCCN1CCCCC1,-12.8% (inactive),–
CS(=O)(=O)OCCCCOS(C)(=O)=O,4.85% (inactive),–
Nc1cc(C(Cl)=C(Cl)Cl)c(S(N)(=O)=O)cc1S(N)(=O)=O,2.81% (inactive),–
